Measured values published in PubChem BioAssay (NCI).
This is part of a sample that, as a whole, favours compounds with a hit. Of some 83,000 tested, about 20% had one in any assay.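 Each cell line was grown in a 96-well plate and treated with one concentration of compound for 48 hours. Values below 10 were considered active.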 Unmarked numbers belong to inactive results. Calls of active or inactive are those of the source.

test system: NCI-H322M lung; assay: NCI-60 one-dose screen, 48 h (100 = growth as untreated, 0 = no growth, -100 = all killed); details: 10 µM unless noted
Description: Growth inhibition of the NCI-H322M human Non-Small Cell Lung tumor cell line is measured as a screen for anti-cancer activity. Cells are grown in 96 well plates and exposed to the test compound for 48 hours. Compounds are tested at a single concentration, which is 10^-5 M for most compounds. The reported endpoint is percent growth (GI% or GIPRCNT), where numbers from 0 - 100% represent growth inhibition, and numbers from -100% - 0 represent cell death. For example, a value of 40 represents 60% growth inhibition. A value of 0 means no net growth occurred over the course of the experiment. A value of -40 indicates 40% of cells at the beginning of the experiment died by the end of the experiment. A value of -100 means all cells are dead at the end of the experiment.
NCI-60 Human Tumor Cell Lines Screen was performed using the standard one-dose NCI protocol, which is described in more detail at https://dtp.cancer.gov/discovery_development/nci-60/default.htm.
Compounds with GIPRCNT values below 10 were considered active. Activity score was based on GIPRCNT using the following formula: […]
Score is 0 for GIPRCNT values of 100 or above, 50 for GIPRCNT values of 0, and 100 for GIPRCNT values of -100.

SMILES	growth
O=C(Nc1cc(Nc2ncccc2-c2ncnc3nc[nH]c23)ccc1F)c1cc(C(F)(F)F)cc(C(F)(F)F)c1	46.7%
O=C(NCc1ccccc1)c1ccc2c(c1)NC(=O)[C@@H]1CCCN21	92.8%
O=C(/C(=C/c1ccc([N+](=O)[O-])cc1)SCc1ccc(F)cc1)c1ccc(Cl)cc1	98.1%
COc1cc(/C=N/Nc2nc(-c3ccc(F)cc3)c(C#N)c(N3CCOCC3)n2)ccc1O	97.4%
C=C(C)[C@@H]1CC[C@]2(C(=O)n3ccnc3)CC[C@]3(C)[C@H](CC[C@@H]4[C@@]5(C)CCCNC(C)(C)[C@@H]5CC[C@]43C)[C@@H]12	66.9%
COC(=O)/C=C/c1cc(OC(C)=O)c2c(c1)C(C(=O)OC)C(c1ccc(OC(C)=O)c(OC(C)=O)c1)O2 (stereo not given)	55.4%
C=C1C(=O)O[C@H]2[C@H]1CC/C(C=Nc1c(N)cc(C(F)(F)F)cc1Br)=C\CC[C@@]1(C)O[C@@H]21	77.8%
CCOC(=O)c1ccc(Nc2ncnc3ccc(NC(=O)c4ccccc4)cc23)cc1	95.6%
Cc1cnc(SCc2ccc(Cl)cc2Cl)nc1Nc1ccc(Cl)c(Cl)c1	82%
Nc1cc(N)c(S(=O)(=O)O)cc1N=Nc1cc([N+](=O)[O-])ccc1O	94.9%
CC(C)(C)CC(C)(C)Cc1ccc(OCCOCC[N+](C)(C)Cc2ccccc2)cc1	70.6%
CCOCc1cc(C(C)(C)C)ccc1O	106%
O=S(=O)(O)c1ccc(N=NSc2ccc3ccccc3c2)cc1	92.8%
CC(=O)c1cc2c(N)c(C(=O)Nc3ccccn3)sc2nc1C	73.6%
CCc1ccc(OCc2ccccc2C(=O)Nc2ccc3nc(C)cc(N)c3c2)cc1	-92.9% (active)
O=C1CC(c2ccc(O)c(O)c2)Oc2cc(O)c([C@@H]3O[C@H](CO)[C@@H](O)[C@H](O)[C@H]3O)c(O)c21 (stereo not given in full)	113%
Clc1ccc2c(NCCCNC3CCCCC3)ccnc2c1	101%
CS(=O)(=O)O[C@@H]1C(=O)N(c2cc3c4ccccc4ccc3c3ccccc23)[C@H]1c1ccc(F)cn1	67%
Nc1n[nH]c2cccc(C#Cc3cccc(NC(=O)c4cc(N5CCOCC5)cc(C(F)(F)F)c4)c3)c12	55.2%
CN(C)CCCn1c2c(c3cc(-c4ccco4)ccc3c1=O)C(=O)c1ccccc1-2	81.3%

SMILES	growth
O=C1CCc2ccccc2N1	87.9%
CC(C)(C)c1nn(-c2ccccc2)c2c1COCN2Cc1ccc(Cl)cc1	101%
COc1cc(-c2csc(NC(=O)Nc3ccc(Cl)cc3)n2)cc(OC)c1OC	64.8%
COc1ccc(Nc2cc(NC(=O)CNc3cc(OC)c(Cl)c(OC)c3Cl)ncn2)cc1	88%
Cc1cc(NC(=O)CNc2nc(Oc3ccc(F)cc3)nc(-c3ccc(F)cc3)n2)ccc1Cl	98.7%
CN(C)C(CNc1oc(-c2cccc3ccccc23)nc1C#N)c1ccco1 (stereo not given)	99.9%
CCOC(=O)c1c(-c2ccc(O)cc2)c(C#N)c2c(C#N)c(N)nn2c1N	95.1%
C=C1C(=O)O[C@H]2[C@H]1CC/C(COC(=O)Nc1nc3ccccc3[nH]1)=C\CC[C@@]1(C)O[C@@H]21	105%
CSc1cccc(NC(=O)Nc2nc3c(C)cccc3s2)c1	102%
COc1cc(C2=NN(C(C)=O)C(c3cccc(Nc4ccnc5cc(C(F)(F)F)ccc45)c3)C2)cc(OC)c1OC (stereo not given)	68.3%
O=c1c2ccccc2n(CC(O)CN2CCCC2)c2c(Br)cccc12 (stereo not given)	110%
COC(=O)[C@]1(C)CCC[C@]2(C)[C@H]3C[C@H]4C(C(C)C)=C[C@]3(CC[C@H]21)[C@@H]1C(=O)N(CCC#N)C(=O)[C@@H]14	109%
c1cc(CNC23CC4CC(CC(C4)C2)C3)cc(C[N+](Cc2cccc(CNC34CC5CC(CC(C5)C3)C4)c2)(Cc2cccc(CNC34CC5CC(CC(C5)C3)C4)c2)Cc2cccc(CNC34CC5CC(CC(C5)C3)C4)c2)c1 (stereo not given)	37.1% [42 µM]
COc1ccc2[nH]c(-c3ccccc3)c(C=C(C#N)C#N)c2c1	59.1%
Cc1cnc(-c2ccc(-c3ccc(NC(=O)Nc4c(F)cc(F)cc4F)cc3F)c3c2C(=O)NC3)[nH]1	43.1%
CCOC(=O)c1sc(/N=C2\NC(=O)/C(=C/c3ccc(N4CCN(C)CC4)cc3)S2)nc1C	97.6%
N#CCNc1ccc(C(=O)O)cc1	114%
Cc1nn(-c2ccc(-c3ccc(OC(F)(F)F)cc3)cc2)c2nc(-c3ccccc3)nc(N)c12	86.4%
C=C(C)[C@@H]1CC[C@]2(C(=O)O)CC[C@]3(C)[C@H](CC[C@@H]4[C@@]5(C)C[C@@H](CC#Cc6ccccc6C)C(=O)C(C)(C)[C@@H]5CC[C@]43C)[C@@H]12	36.4%
CC1=C(CCCOC(=O)NCCCl)C2=C(C)C3(CC3)[C@@](C)(O)C(=O)C2=C1	41.1%
